Drawing on PubChem BioAssay AID1053143 (Broad Institute, 2014), this text covers activity change, negative = cytotoxicity for 34 molecules.

Molecules are shown by their SMILES. In all, about 3,400 compounds went through this assay and about 120 (3.5%) were called active. These entries were drawn from the full list. Measured potencies and affinities stand elsewhere. Values without a mark were called inactive. How the calls were made is not given here.

A short description of this experiment: viability loss in HepG2 hepatoma cells – cell-based, ATP luminescence, cherry-pick, activator set 2, cytotoxicity control, dose response (AID 1053143). As to conditions: CellTiter-Glo ATP luminescence, 72 h; series mostly up to 26 µM. For orientation: ATP-based viability assays read luminescence as a measure of living cells.
In the case of `Cc1ccc(OCC(=O)Nc2ccccc2[N+](=O)[O-])c(Br)c1`, the activity change, negative = cytotoxicity result is “inactive”.

As to `O=c1c2ccccc2oc2cc(NCCCN3CCOCC3)ccc12`, the activity change, negative = cytotoxicity result is “inactive”.

As for `O=c1c2ccccc2oc2cc(-c3ccc4cc[nH]c4c3)ccc12`, the activity change, negative = cytotoxicity result is “inactive”. As for `Nc1nc(CSc2ccccn2)nc(Nc2ccccc2)n1`, the activity change, negative = cytotoxicity result is “inactive”. For the molecule `Cc1ccccc1Nc1nc(N)nc(-c2oc3ccccc3c2C)n1`, the activity change, negative = cytotoxicity result is “inactive”. In the case of `Cc1ccc(-c2nc(Nc3ccccc3)n[nH]2)cc1`, the activity change, negative = cytotoxicity result is “inactive”. For the molecule `Cc1ccc(C)c(Nc2nc(N)c3ccccc3n2)c1`, the activity change, negative = cytotoxicity entry is “inactive”. Turning to `Nc1ccccc1-c1nc2ccccc2[nH]1`, the activity change, negative = cytotoxicity result was “inactive”. In the case of `Nc1ccccc1-c1nc2ccccc2s1` it was “inactive”; in that of `COc1ccc(-c2c3c(nc4sc(C(=O)Nc5ccccc5)c(N)c24)CCC3)cc1`, “inactive”.

Consider `CN(CC(=O)Nc1cccc(F)c1)C(=O)CCNC(=O)c1ccco1`, for which the activity change, negative = cytotoxicity entry was “inactive”. Consider `CCOC(=O)c1ccc(S(=O)(=O)NCCNCc2ccccc2)cc1`, for which the activity change, negative = cytotoxicity result is “inactive”. In the case of `CCOC(=O)C1CCN(C(=O)c2cc3cc(C)ccc3[nH]2)CC1` it was “inactive”; in that of `COC(=O)c1ccc2[nH]c(C3(O)CCCCC3)c(C)c2c1`, “inactive”; in that of `CC(C)c1ccc(N=C2N=C(N)c3ccccc32)cc1`, “inactive”. In the case of `Cc1ccc(-c2noc(CSc3ccccc3)n2)cc1` it was “inactive”. In the case of `COc1ccc(NC(=O)c2ccc3c(c2)N(C)CCS3)cc1` it was “inactive”. For `CCOc1ccc(NC(=O)c2ccc3c(c2)N(C)CCS3)cc1`, the activity change, negative = cytotoxicity entry was “inactive”. In the case of `Cc1ccc(NC(=O)Nc2cnc3ccccc3c2)cc1` it was “inactive”. As to `c1ccc(-c2nc(-c3ccc(-c4ccon4)s3)no2)cc1`, the activity change, negative = cytotoxicity result is “inactive”. The result for `CCCC(=O)N=C1SC2CS(=O)(=O)CC2N1c1ccc(-c2nc3ccc(C)cc3s2)cc1` (centres undefined) reads -6.16% [at 6 µM]; that for `O=c1c2c3c(sc2nc2n1CCCCC2)CCCC3`, “inactive”; that for `O=C(Cc1ccccc1)Nc1ccc(NC(=O)c2ccco2)nc1`, “inactive”. Regarding `O=C(CCc1ccccc1)Nc1ccc(NC(=O)c2ccco2)nc1`, the activity change, negative = cytotoxicity result was “inactive”. As to `O=C(Nc1ccc(NC(=O)c2ccco2)nc1)c1cccc(F)c1`, the activity change, negative = cytotoxicity result is “inactive”. In the case of `Cc1ccc2cc(NC(=O)c3cccc(F)c3)ccc2n1`, the activity change, negative = cytotoxicity entry is “inactive”. Consider `CC(=O)Nc1ccc2c(c1)C(=Nc1cccc(C)c1)c1ccccc1-2`, for which the activity change, negative = cytotoxicity entry is “inactive”.

`C/C(=N\OC(=O)Nc1ccc(Cl)cc1)c1ncc(C(F)(F)F)cc1N1CCOCC1`: the activity change, negative = cytotoxicity result was “inactive”. Turning to `O=C(CSc1nnc(-c2cccnc2)o1)Nc1ccccc1F`, the activity change, negative = cytotoxicity entry is “inactive”. Take `O=C(CSc1nnc(-c2ccccn2)o1)Nc1ccccc1F`: the activity change, negative = cytotoxicity entry was “inactive”. Turning to `CCOc1nc(N2CCOCC2)nc(C)c1[N+](=O)[O-]`, the activity change, negative = cytotoxicity entry was “inactive”. For the molecule `Cc1ccc(NC(=O)c2ccc(F)cc2F)cc1`, the activity change, negative = cytotoxicity result was “inactive”.

On to `c1ccc(-c2ccc(-c3ccccn3)s2)nc1`, for which the activity change, negative = cytotoxicity result was “inactive”. For the molecule `c1ccc(-c2nnc(-c3ccccn3)nn2)nc1`, the activity change, negative = cytotoxicity entry was “inactive”.
